Screening results: PubChem BioAssay, National Center for Advancing Translational Sciences (NCATS)
TGFb inhibitor = inhibitors of TGF-b signaling; HepG2 CAGA-GFP TGF-b/SMAD3 reporter, GFP fluorescence, 18 h; TGF-beta stimulated, 500 pg/mL final; Potency, µM (titrated, usually from 46.1 µM), actives largely listed as inhibitors; 410,000 tested, 1.2% active; AID 588855; also: nearly all actives have a fitted effect of over 65% in size
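GFP signal (ex488/em500-530) from TGF-beta-stimulated HEPG2 CAGA-GFP cells, 500 pg/mL final, 18 h at 37 degrees C in DMEM plus 1% FBS, normalized to unstimulated and DMSO-stimulated controls.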
HepG2 tox = counter-screen for TGF-b inhibitors: cytotoxicity in HepG2 cells. HepG2 CAGA-GFP viability, ATP luminescence, 18 h. Potency, µM (series often up to 46.1 µM), usual class: cytotoxic. 410,000 tested, 0.76% active
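HepG2 CAGA-GFP cells (1000/well, DMEM with 1% FBS) received compound, then TGF-beta at 500 pg/mL final, and were incubated 18 hours at 37 degrees C. Viability was read by CellTiter-Glo luminescence. Media-only wells were set as complete cell-killing and DMSO as no toxicity.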
TDP1 cell noCPT = qHTS for Inhibitors of human tyrosyl-DNA phosphodiesterase 1 (TDP1): qHTS in cells in absence of CPT; DT40 Tdp1-/- hTDP1 cells, no CPT, ATP luminescence, 48 h; Potency, µM (titrated, usually from 46.2 µM), actives largely listed as inhibitors; 420,000 tested, 15% active; also: nearly all actives have a fitted effect of over 55% in size
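Cells were dispensed at 400 per well, compounds added by pin tool, plates incubated ≥48 hr at 37 °C, then CellTiter-Glo added for 30 min at room temperature before luminescence reading. Line: DT40 Tdp1-/- complemented with hTDP1; camptothecin omitted.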
TDP1 cell CPT = growth inhibition of DT40 Tdp1-/-;hTDP1 cells with camptothecin (screen for TDP1 inhibitors). AID 686979. chicken DT40 Tdp1-/-;hTDP1 cells + 20 nM CPT, ATP luminescence, 48 h. 420,000 tested, 12% active. Potency, µM (top dose mostly 46.2 µM), most hits filed as inhibitors; also: nearly all actives have a fitted effect of over 55% in size
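Cell growth measured by CellTiter-Glo luminescence after a minimum 48 h, 37 C compound exposure with 20 nM CPT in Tdp1-knockout DT40 cells stably expressing hTDP1, seeded 400/well; qHTS titration format.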
TDP1 inh = blocks human tyrosyl-DNA phosphodiesterase 1. Q9NUW8. recombinant TDP1, AlphaScreen DNA substrate cleavage. Potency, µM (doses to about 130 µM), most hits filed as inhibitors. 350,000 tested, 0.28% active. AID 485290; also: nearly all actives have a fitted effect of over 40% in size
Target sequence (Q9NUW8 whole entry, looked up): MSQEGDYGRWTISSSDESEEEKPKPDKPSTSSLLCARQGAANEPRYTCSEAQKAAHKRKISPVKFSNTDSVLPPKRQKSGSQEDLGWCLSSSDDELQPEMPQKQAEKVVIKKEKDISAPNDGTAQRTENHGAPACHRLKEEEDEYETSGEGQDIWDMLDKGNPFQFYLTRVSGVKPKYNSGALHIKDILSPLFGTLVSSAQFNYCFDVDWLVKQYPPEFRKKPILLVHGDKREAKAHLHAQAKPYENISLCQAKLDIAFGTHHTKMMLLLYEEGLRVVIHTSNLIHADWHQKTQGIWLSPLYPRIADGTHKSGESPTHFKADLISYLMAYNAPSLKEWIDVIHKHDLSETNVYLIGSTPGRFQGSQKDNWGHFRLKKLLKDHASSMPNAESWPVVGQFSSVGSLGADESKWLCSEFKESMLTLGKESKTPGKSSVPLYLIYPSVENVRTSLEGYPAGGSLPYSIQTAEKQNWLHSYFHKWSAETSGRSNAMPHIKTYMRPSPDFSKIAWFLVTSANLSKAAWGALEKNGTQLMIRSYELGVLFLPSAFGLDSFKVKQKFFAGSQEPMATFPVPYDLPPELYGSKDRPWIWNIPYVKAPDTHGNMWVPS
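Recombinant human Tdp1 (E. coli-expressed, 1 nM final) preincubated with compounds 15 min at room temperature, then 5'-biotin/3'-phosphotyrosine-FITC DNA substrate (15 nM final) added for 5 min. AlphaScreen beads (10 ug/ml final) added 10 min; cleavage lowers signal.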
IL1B secr inh = inhibitors of inflammasome signaling (IL-1 beta secretion) | THP-1 LPS/ATP IL-1B secretion, AlphaLISA, 16 h; hits give low values | activity change, % at 57.5 µM | 360,000 tested, 4.7% active; in the data active = activity change below about -50%; inconclusive = mostly about -30% to -49%
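THP-1 cells pretreated 1 hr with compounds (up to 57.5 uM final), then stimulated with LPS (250 ng/mL final) plus ATP (1.25 mM final); secreted IL-1B measured by AlphaLISA after 16 hr, decreased signal indicating inhibition.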
Large screens that a line does not name were inactive. Rows were chosen to be rich in hits. Some 18% of all compounds tested hit in one or more screens of this group. Unless noted, calls follow the shape of the dose curve; as a rule, active = well fitted curve in the direction sought with a large enough effect; inconclusive = small, poorly fitted or top-dose-only effect, or another doubt; inactive = no such curve, though single readings can be large; an effect the other way counts as inactive or inconclusive.

Cc1ccc(NC(=O)c2ccc3c(c2)OCCO3)cc1S(=O)(=O)Nc1cccc(Cl)c1	TGFb inhibitor inconclusive, TDP1 cell noCPT 21µM, TDP1 cell CPT 16µM, IL1B secr inh -57
NC(=O)c1sc2nccc(Nc3ccccc3)c2c1N	TDP1 cell noCPT 21µM, TDP1 cell CPT 10µM
COc1ccc(CCNCc2c(OC)ccc3ccccc23)cc1OC	TDP1 cell noCPT inconclusive, TDP1 cell CPT 16µM, IL1B secr inh inconclusive (no result: TDP1 inh)
Cc1ccc(/C=C/c2onc(C)c2S(=O)(=O)N2CCC(C(=O)Nc3cc(F)ccc3F)CC2)cc1	TGFb inhibitor inconclusive, TDP1 cell CPT inconclusive (no result: IL1B secr inh)
Oc1cccc2c(NC(=S)Nc3ccc(SC(F)F)cc3)cccc12	TGFb inhibitor inconclusive, TDP1 cell noCPT inconclusive, TDP1 cell CPT inconclusive
COc1ccc(Nc2ccc(S(=O)(=O)N3CCCCC3)cc2[N+](=O)[O-])cc1	TDP1 cell noCPT 16.4µM, TDP1 cell CPT inconclusive
Cc1ccccc1NC(=O)Cc1nc(COC(=O)c2nc(Cl)ccc2Cl)cs1	none
COc1ccc(NC(=O)COC(=O)c2ccc(S(=O)(=O)N3CCCCC3)cc2)c(OC)c1	none (no result: TDP1 inh)
COC(=O)c1c(NC(=O)CN2C(=O)NC3(CCc4ccccc4C3)C2=O)sc2c1CCCCC2 (stereo not given)	TDP1 cell noCPT 25.9µM, TDP1 cell CPT 20.6µM
CCCCNC(=S)Nc1ccc(F)cc1	none
COc1ccc(S(=O)(=O)Cc2ccc(C(=O)O)o2)cc1	none (no result: TDP1 inh)
Cc1cc2c(c(C)nn2-c2ccccc2)c(=O)o1	none
O=C(Nc1ccc(Oc2ccccc2)cc1)C1CCN(c2c3c(nc4ncnn24)CCC3)CC1	TGFb inhibitor inconclusive, TDP1 cell noCPT 18µM, TDP1 cell CPT 15µM, IL1B secr inh -91
CCOc1ccc(OCCC(=O)OCC(=O)Nc2ccc(Cl)cn2)cc1	none
COc1ccc(/C=C2\C(=O)NCC(=O)N2Cc2ccccc2)cc1	TDP1 cell noCPT 21µM, TDP1 cell CPT 15µM
CC1CC(=O)C(C(C2=C(O)CC(C)CC2=O)c2ccccc2)=C(O)C1 (stereo not given)	none (no result: TDP1 inh)
CCCCCCN1C[C@H](O)[C@@H](n2cc(COC(=O)c3ccccc3)nn2)C[C@@H]1c1ccc(C)cc1	TGFb inhibitor inconclusive, TDP1 cell noCPT 16µM, TDP1 cell CPT inconclusive (no result: TDP1 inh)
COc1ccc(N2C(=O)C(Cl)=C(Nc3c(C)n(C)n(-c4ccccc4)c3=O)C2=O)cc1	TDP1 cell noCPT 5.8µM, TDP1 cell CPT 2.6µM
Cn1c(SCC(=O)N2CC(=O)Nc3ccccc32)nc2ccccc2c1=O	IL1B secr inh inconclusive
COc1ccccc1C(CCNCc1ccccc1)c1ccc(OC(C)C)cc1 (stereo not given)	TGFb inhibitor inconclusive, HepG2 tox 13µM, TDP1 cell noCPT 21µM, TDP1 cell CPT 16µM, IL1B secr inh -89 (no result: TDP1 inh)
CCCC(CNC(C)=O)(C1=CCCCC1)c1ccccc1 (stereo not given)	TDP1 cell noCPT 13µM, TDP1 cell CPT 18µM (no result: TDP1 inh)
CCOc1ccc(C(=O)OCC(=O)N2CC(C)OC(C)C2)cc1OCC (stereo not given)	none
C=CS(=O)(=O)N(Cc1ccccc1Br)[C@H](CO)CC(C)C	TGFb inhibitor inconclusive, TDP1 cell noCPT 10µM, TDP1 cell CPT 23µM, IL1B secr inh inconclusive (no result: TDP1 inh)
COc1ccccc1OCC(=O)Nc1cc2c(cc1C(=O)O)OCCCO2	none
NC(N)=Nc1nc(-c2ccccc2)c2cc(F)ccc2n1	TGFb inhibitor inconclusive, TDP1 cell noCPT 12µM, TDP1 cell CPT 21µM, IL1B secr inh -90
Cc1ccc(NC(=O)c2c3c(nc4ccccc24)CCC3)cc1S(=O)(=O)N(C)C	TDP1 cell noCPT inconclusive, TDP1 cell CPT 16µM
CCCN1C/C(=C/c2ccc3c(c2)OCO3)C(=O)/C(=C/c2ccc3c(c2)OCO3)C1	TDP1 cell noCPT 13µM, TDP1 cell CPT 15µM
COc1ccc(-c2cc(C(=O)N/N=C(\C)c3cccnc3)c3ccccc3n2)cc1	TDP1 cell noCPT inconclusive, TDP1 cell CPT inconclusive
